# PubChem BioAssay (NCATS)
# Values joined by “and” are separate entries in the source; they are usually repeats but may differ in a detail not shown here. Equal values may be shown once. Inconclusive results are not listed. Entries that show only a call come without a potency. A structure can be active in one record and inactive in another. Active and inactive are the calls of the source. Unless noted, calls follow the shape of the dose curve; as a rule, active = well fitted curve in the direction sought with a large enough effect; inconclusive = small, poorly fitted or top-dose-only effect, or another doubt; inactive = no such curve, though single readings can be large; an effect the other way counts as inactive or inconclusive.
# What was measured:
# [1] = target: Cytochrome P450 3A4 (Homo sapiens) (UniProt P08684); assay: qHTS Assay for Activators of Cytochrome P450 3A4 (AID 885); also: nearly all actives have a fitted effect of over 65% in size
# Sequence of Cytochrome P450 3A4 (Homo sapiens) (P08684 whole entry, looked up): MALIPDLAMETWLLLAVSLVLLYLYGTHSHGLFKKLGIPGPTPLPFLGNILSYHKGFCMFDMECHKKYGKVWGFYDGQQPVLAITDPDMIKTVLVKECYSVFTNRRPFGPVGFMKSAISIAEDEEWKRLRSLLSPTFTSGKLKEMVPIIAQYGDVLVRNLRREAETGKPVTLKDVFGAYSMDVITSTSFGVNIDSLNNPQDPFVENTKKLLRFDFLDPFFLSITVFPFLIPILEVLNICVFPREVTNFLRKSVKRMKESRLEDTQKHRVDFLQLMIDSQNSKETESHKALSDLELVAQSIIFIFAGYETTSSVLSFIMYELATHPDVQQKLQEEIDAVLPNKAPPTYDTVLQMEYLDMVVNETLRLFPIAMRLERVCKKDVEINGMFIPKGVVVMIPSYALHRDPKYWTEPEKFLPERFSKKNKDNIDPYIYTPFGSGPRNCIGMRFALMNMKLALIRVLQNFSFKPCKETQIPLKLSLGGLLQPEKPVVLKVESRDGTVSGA
# In short: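 Human CYP3A4 (20 nM) with Luciferin-PPXE at 25 uM (its KM) in 200 mM KPO4; 10 min compound preincubation, then NADPH regeneration and 60 min reaction at RT. Luciferin read by luminescence; normalized to 57 uM ketoconazole full inhibition.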
# [2] = target: Cytochrome P450 2D6 (Homo sapiens) (UniProt P10635); assay: qHTS Assay for Inhibitors and Substrates of Cytochrome P450 2D6 (AID 891); also: nearly all actives have a fitted effect of over 60% in size; also: potency is read from the fitted curve at half-maximal effect
# Sequence of Cytochrome P450 2D6 (Homo sapiens) (P10635 whole entry, looked up): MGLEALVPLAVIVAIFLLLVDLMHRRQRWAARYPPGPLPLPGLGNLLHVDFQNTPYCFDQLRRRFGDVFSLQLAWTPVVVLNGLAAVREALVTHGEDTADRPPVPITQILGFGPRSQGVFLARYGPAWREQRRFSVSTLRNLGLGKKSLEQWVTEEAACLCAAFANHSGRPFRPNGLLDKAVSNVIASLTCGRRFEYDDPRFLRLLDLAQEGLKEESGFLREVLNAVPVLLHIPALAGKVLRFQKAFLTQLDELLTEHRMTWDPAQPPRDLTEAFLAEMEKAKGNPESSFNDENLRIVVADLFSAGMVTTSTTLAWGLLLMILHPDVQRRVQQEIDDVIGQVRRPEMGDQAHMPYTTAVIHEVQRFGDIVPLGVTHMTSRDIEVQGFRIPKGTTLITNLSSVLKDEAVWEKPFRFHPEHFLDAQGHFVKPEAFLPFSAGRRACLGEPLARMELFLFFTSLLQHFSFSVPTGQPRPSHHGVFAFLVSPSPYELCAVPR
# In short: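 Human CYP2D6 (5 nM) with 30 uM Luciferin-ME EGE (at Km) in 100 mM KPO4, compound preincubated 10 min, then NADPH regeneration system for 60 min at room temperature. Luciferin read by luminescence; normalized to 1.43 uM quinidine.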
# [3] = qHTS Assay for Identification of Small Molecule Agonists for Thrombopoietin (TPO) Signaling Pathway (AID 917)
# In short: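 We measured Glycoprotein IIb promoter–luciferase output in IL-3-starved Ba/F3 murine cells expressing the human TPO receptor after 24 hrs at 37 C with compounds and 26 pM TPO.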
# [4] = target: Muscarinic acetylcholine receptor M1 (Rattus norvegicus) (UniProt P08482); assay: qHTS Assay for Antagonists of Acetylcholine Muscarinic M1 Receptor: Kinetic Measurement of Intracellular Calcium Response (AID 943);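 also: Fluo-4 calcium signal as peak divided by basal fluorescence over 4 min; series mostly up to about 35 µM; nearly all actives have a fitted effect of over 75% in size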
# Sequence of Muscarinic acetylcholine receptor M1 (Rattus norvegicus) (P08482 whole entry, looked up): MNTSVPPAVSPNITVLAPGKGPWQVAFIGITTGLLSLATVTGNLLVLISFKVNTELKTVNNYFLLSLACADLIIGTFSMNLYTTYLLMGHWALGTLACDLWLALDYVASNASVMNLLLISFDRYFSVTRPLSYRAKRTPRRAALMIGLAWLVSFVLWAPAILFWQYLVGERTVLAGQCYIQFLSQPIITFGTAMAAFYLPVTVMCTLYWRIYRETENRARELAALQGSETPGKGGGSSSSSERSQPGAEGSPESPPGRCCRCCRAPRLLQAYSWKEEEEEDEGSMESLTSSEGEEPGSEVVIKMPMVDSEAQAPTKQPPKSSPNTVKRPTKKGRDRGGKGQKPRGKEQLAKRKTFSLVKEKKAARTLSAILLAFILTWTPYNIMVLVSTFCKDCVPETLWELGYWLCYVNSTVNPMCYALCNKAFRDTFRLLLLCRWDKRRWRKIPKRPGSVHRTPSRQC
# In short: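 CHO cells stably expressing rat M1 were loaded with no-wash Fluo-4 dye for 1 h at 37C, pre-incubated 10 min with compound, then challenged with EC80 carbachol (100 nM final); kinetic calcium read 4 min, peak/basal ratio.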
# [5] = target: Muscarinic acetylcholine receptor M1 (Rattus norvegicus) (UniProt P08482); assay: qHTS Assay for Antagonists of Acetylcholine Muscarinic M1 Receptor: Measurement of IP-One Response (AID 944); also: nearly all actives have a fitted effect of over 75% in size
# In short: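 CHO cells expressing rat M1 receptor, recovered overnight, were pre-incubated 10 min with compound, then stimulated 30 min with carbachol at EC80 (200 nM) in LiCl-containing buffer, pH 7.4. IP1 accumulation was read by HTRF (620/665 nm).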
# [6] = target: Pyruvate kinase (Leishmania mexicana) (UniProt Q27686); assay: qHTS Validation Assay for Inhibitors of Leishmania Mexicana Pyruvate Kinase (AID 945)
# Sequence of Pyruvate kinase (Leishmania mexicana) (Q27686 2-499 E452W): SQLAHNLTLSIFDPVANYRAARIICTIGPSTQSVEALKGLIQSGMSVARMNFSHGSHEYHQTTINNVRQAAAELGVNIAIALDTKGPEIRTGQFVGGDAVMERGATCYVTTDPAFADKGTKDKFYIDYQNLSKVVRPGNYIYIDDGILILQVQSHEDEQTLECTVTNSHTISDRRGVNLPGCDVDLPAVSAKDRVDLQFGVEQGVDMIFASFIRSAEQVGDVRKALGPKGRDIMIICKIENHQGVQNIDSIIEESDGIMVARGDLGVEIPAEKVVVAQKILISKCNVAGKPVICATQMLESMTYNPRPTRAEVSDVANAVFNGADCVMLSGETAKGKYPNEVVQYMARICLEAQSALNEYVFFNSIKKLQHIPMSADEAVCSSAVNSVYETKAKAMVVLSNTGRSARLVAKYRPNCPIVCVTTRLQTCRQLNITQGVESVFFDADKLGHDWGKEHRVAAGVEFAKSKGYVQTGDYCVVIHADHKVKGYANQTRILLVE
# In short: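 Pyruvate kinase activity of E451W LmPYK (0.2 nM) was followed as ATP output after 1 h at room temperature with 0.5 mM PEP and 0.1 mM ADP, detected by PKLight luminescence.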
# [7] = target: Guanine nucleotide-binding protein G(i) subunit alpha-1 (Homo sapiens) (UniProt P63096); assay: qHTS Assay for Inhibitors of RGS12 GoLoco Motif Activity (Green Fluorophore) (AID 879);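 also: negative values mean loss of peptide binding seen as reduced polarization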
# Sequence of Guanine nucleotide-binding protein G(i) subunit alpha-1 (Homo sapiens) (P63096 whole entry, looked up): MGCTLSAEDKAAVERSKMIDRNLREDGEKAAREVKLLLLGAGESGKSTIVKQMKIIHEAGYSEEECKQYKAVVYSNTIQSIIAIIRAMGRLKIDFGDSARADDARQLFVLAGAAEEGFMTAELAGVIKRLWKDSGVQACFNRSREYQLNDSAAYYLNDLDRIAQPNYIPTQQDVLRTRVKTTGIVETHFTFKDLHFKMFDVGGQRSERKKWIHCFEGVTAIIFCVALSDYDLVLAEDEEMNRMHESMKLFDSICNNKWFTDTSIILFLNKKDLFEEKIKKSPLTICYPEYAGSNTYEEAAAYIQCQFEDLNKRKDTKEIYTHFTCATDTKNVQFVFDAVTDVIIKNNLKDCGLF
# In short: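 Fluorescence polarization assay: 50 nM Gαi1 with 10 nM FITC-labeled RGS12 GoLoco peptide in 10 mM Tris pH 7.5, 150 mM NaCl, 0.1 mM GDP, 0.05% NP40, 10 min at room temperature with compound.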
# [8] = target: Cytochrome P450 3A4 (Homo sapiens) (UniProt P08684); assay: qHTS Assay for Inhibitors and Substrates of Cytochrome P450 3A4 (AID 884); also: nearly all actives have a fitted effect of over 50% in size; also: potency is read from the fitted curve at half-maximal effect
# In short: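 20 nM human CYP3A4 with 25 uM Luciferin-PPXE (at KM) in 200 mM KPO4, preincubated 10 min with compound; NADPH regeneration started a 60 min RT reaction. Luciferin detected by luminescence, normalized to 57 uM ketoconazole as full inhibition.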
# [9] = Confirmation and Secondary Assay for Modulators of Hemoglobin Beta Chain Splicing at IVS2 654 locus (AID 910);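 also: HeLa cells stably carrying EGFP split by mutant beta-globin IVS2-654 intron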
# In short: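 HeLa cells stably expressing EGFP interrupted by β-globin IVS2-654 intron, seeded overnight in Opti-MEM/2% FCS, then treated 2 days at 37 °C. Restored splicing read as total peak GFP intensity per well by laser scanning cytometry (488 nm excitation, 500–520 nm emission); 500 nM antisense PNA as control.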
# [10] = Confirmation and Secondary Assay for Modulators of Hemoglobin Beta Chain Splicing at IVS2 705 locus (AID 930);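 also: HeLa cells stably expressing the EGFP-705 splicing reporter; GFP fluorescence per well restored by corrected splicing of the IVS2-705 intron in EGFP; series mostly up to about 46 µM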
# In short: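 Assay measures total GFP intensity per well in HeLa EGFP-705 cells after 2 days with compound; mis-splicing normally truncates EGFP, so fluorescence indicates corrected splicing.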
# [11] = target: Cytochrome P450 2C9 (Homo sapiens) (UniProt P11712); assay: qHTS Assay for Inhibitors and Substrates of Cytochrome P450 2C9 (AID 883); also: potency is read from the fitted curve at half-maximal effect; nearly all actives have a fitted effect of over 60% in size
# Sequence of Cytochrome P450 2C9 (Homo sapiens) (P11712 whole entry, looked up): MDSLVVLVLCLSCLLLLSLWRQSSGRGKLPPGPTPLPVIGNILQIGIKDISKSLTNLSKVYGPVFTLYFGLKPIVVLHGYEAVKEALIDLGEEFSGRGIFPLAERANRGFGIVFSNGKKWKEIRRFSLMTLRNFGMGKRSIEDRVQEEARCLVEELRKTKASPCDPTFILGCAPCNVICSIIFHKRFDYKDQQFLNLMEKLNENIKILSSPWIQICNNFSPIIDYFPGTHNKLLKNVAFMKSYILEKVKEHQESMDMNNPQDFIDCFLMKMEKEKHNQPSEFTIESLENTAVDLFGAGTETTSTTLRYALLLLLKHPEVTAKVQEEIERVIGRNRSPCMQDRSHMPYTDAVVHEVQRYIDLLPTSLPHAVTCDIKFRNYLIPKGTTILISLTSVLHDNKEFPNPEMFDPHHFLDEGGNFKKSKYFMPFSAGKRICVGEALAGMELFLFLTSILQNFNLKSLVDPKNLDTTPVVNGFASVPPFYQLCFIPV
# In short: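 10nM CYP2C9 + 100uM Luciferin-H (=KM), 25mM KPO4; cpd 10 min 37C; NADPH regen, 60 min 37C; stop/detect with P450 Glo-Buffer 20 min; luminescence. Norm. to 57uM sulphaphenazole as full inhibition.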
# [12] = qHTS Assay for Identification of Small Molecule Antagonists for NFkB Signaling Pathway (AID 895; active = well fitted inhibition curve with a large enough effect in the signal ratio, with a control signal flat, not every such curve was filed as active; the % refers to the signal ratio; also: potency is read from the fitted curve at half-maximal effect)
# In short: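 ME-180 NFkB-bla cells (beta-lactamase under NFkB response element), plated overnight, treated with compound then 10 pM TNF alpha (about EC50) for 5 hrs at 37 C. LiveBLAzer FRET read at 460/530 nm emission, 405 nm excitation.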
# [13] = qHTS Assay for Identification of Small Molecule Antagonists for Thrombopoietin (TPO) Signaling Pathway (AID 918); details: TPO-dependent cell signaling reporter, antagonist mode; also: potency is read from the fitted curve at half-maximal effect; nearly all actives have a fitted effect of over 60% in size
# In short: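 Murine Ba/F3 cells stably expressing human TPO receptor and a Glycoprotein IIb promoter–luciferase reporter were IL-3-starved overnight, treated with compounds plus TPO (26 pM final, its EC50) for 24 hrs at 37 C, then read by luminescence.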
# [14] = qHTS Assay for Identification of Small Molecule Agonists for Hypoxia Response Element Signaling Pathway (AID 914; active = well fitted activation curve with a large enough effect in the signal ratio, with a control signal flat, not every such curve was filed as active; the % refers to the signal ratio); details: ME-180 (cervical carcinoma) HRE-bla reporter, beta-lactamase ratio, CoCl2, 17 h; stronger effect = higher value
# In short: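 Compounds in a titration series were added to ME-180 reporter cells alongside an EC50 level of CoCl2. After 17 hours, beta-lactamase activity was read as the 460nm/530nm emission ratio of CCF4, giving AC50 values.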
smiles,measurement,setting,value
COCCCCC(=NOCCN)c1ccc(C(F)(F)F)cc1,outcome,[1],inactive
same,Potency,[2],3.98 µM (active)
same,Potency,[3],inactive
same,outcome,[4],inactive
same,outcome,[5],inactive
same,Potency,[6],inactive
COc1ccc(Cc2nccc3cc(OC)c(OC)cc23)cc1OC,outcome,[7],inactive
same,Potency,[6],inactive
O=c1cc(-c2ccccc2)oc2cc(O)cc(O)c12,Potency,[8],7.94 µM (active) and inactive and 2.51 µM (active)
same,outcome,[1],inactive
same,outcome,[9],inactive
same,outcome,[10],inactive
O=C1C[C@@H](c2ccc(O)cc2)Oc2cc(O)cc(O)c21,Potency,[2],inactive
CCCCCCCCCCCC1=C(O)C(=O)C=C(O)C1=O,Potency,[11],25.1 µM (active)
same,Potency,[8],inactive
same,Potency,[2],inactive and 2 µM (active)
same,outcome,[9],inactive
same,outcome,[10],inactive
Clc1ccc(Cn2c(CN3CCCC3)nc3ccccc32)cc1,outcome,[7],inactive
same,outcome,[1],inactive
same,Potency,[2],1.26 µM (active) and 794 nM (active)
same,Potency,[3],inactive
same,outcome,[5],inactive
same,Potency,[6],inactive
CC1(C)CCC2=C(O1)c1ccccc1C(=O)C2=O,outcome,[7],inactive
same,Potency,[12],8.91 µM (active)
same,Potency,[13],1.58 µM (active)
same,Potency,[6],inactive
c1cc(-c2sc(-c3ccncc3)c(-c3ccncc3)c2-c2ccncc2)ccn1,Potency,[11],2 µM (active)
same,Potency,[8],316 nM (active)
same,"activity change, positive = activation",[1],-102% [at 11.4 µM] (inactive)
same,activation,[14],-25.7% (inactive)
O=C(O)CCc1nc(-c2ccccc2)c(-c2ccccc2)o1,outcome,[7],inactive
same,outcome,[9],inactive
same,Potency,[3],inactive
same,outcome,[10],inactive
same,Potency,[6],inactive
CS(=O)c1ccc(-c2nc(-c3ccc(F)cc3)c(-c3ccncc3)[nH]2)cc1 (centres undefined),Potency,[11],2 µM (active)
same,outcome,[1],inactive
